Experimental data as given in PubChem BioAssay (Tox21).
Inconclusive results are not listed. Calls of active or inactive are those of the source. Unless noted, calls follow the shape of the dose curve; as a rule, active = well fitted curve in the direction sought with a large enough effect in the repeat runs; inconclusive = weak or mixed curves; inactive = no such curve, though single readings can be large; an effect the other way counts as inactive or inconclusive.

Tests used:
[1] = qHTS assay for small molecule agonists of the p53 signaling pathway (AID 651631; calls by dose curve; also: nearly all actives have a fitted effect of over 15% in size)
Outline: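 HCT-116 cells carrying a stable p53 response element–beta-lactamase reporter were plated, rested 5 h at 37 °C, then exposed to compound in DMSO for 16 h at 37 °C; reporter activity was read as FRET substrate fluorescence after 2 h at room temperature.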

[2] = qHTS assay for small molecules that induce genotoxicity in human embryonic kidney cells expressing luciferase-tagged ATAD5 (AID 651632); also: nearly all actives have a fitted effect of over 15% in size
Outline: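 ATAD5-luc HEK293T, 2,000 cells/well; cpd or DMSO pin-transferred; 16 hr, 37C/5% CO2; Amplite 30 min RT; luminescence.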

[3] = qHTS assay for small molecule agonists of the p53 signaling pathway - cell viability (AID 651633; calls by dose curve; also: series mostly up to about 83 µM; nearly all actives have a fitted effect of over 30% in size)
Outline: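 p53RE-bla cells, seeded at 4,000 per well and rested 5 h at 37 C/5% CO2, received compounds in DMSO for 16 h at 37 C. CellTiter-Glo was then added, and luminescence was read after 30 min at room temperature to gauge cytotoxicity.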

[4] = qHTS assay for small molecules that induce genotoxicity in human embryonic kidney cells expressing luciferase-tagged ATAD5 - cell viability (AID 651634; calls by dose curve; also: nearly all actives have a fitted effect of over 25% in size)
Outline: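 Fluorescence from CellTiter-Fluor, reporting protease activity within live cells, served as the viability read-out. HEK293T cells carrying luciferase-tagged ATAD5 had been treated with compound for 15.5 hr at 37C.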

[5] = qHTS assay for small molecule disruptors of the mitochondrial membrane potential - cell viability (AID 720634; calls by dose curve;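 also: human HepG2 liver cancer cells; series mostly up to about 83 µM; nearly all actives have a fitted effect of over 20% in size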)
Outline: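 Cells: HepG2, 2,000/well, attached overnight. Compound 1 hr, 37 C/5% CO2. +m-MPI dye, +CellTiter-Glo 30 min RT. Readout: luminescence (ATP).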

[6] = qHTS assay for small molecule disruptors of the mitochondrial membrane potential (AID 720635)
Outline: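 HepG2 cells (2,000/well) attached overnight at 37C, then took compound for 1 hr at 37C, 5% CO2. Mito-MPS dye was added for 30 min; fluorescence was read at 490/535 nm (monomers) and 540/590 nm (aggregates).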

[7] = qHTS assay to test for compound auto fluorescence at 590 nm (red) in HepG2 cells (AID 720674)
Outline: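 Rose Bengal sodium served as the red fluorophore standard. HepG2 monolayers (overnight attachment, MEM with 10% FBS) were exposed to test compounds for 1 hr at 37 C and read at Ex 540/Em 590 nm.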

[8] = qHTS assay to test for compound auto fluorescence at 535 nm (green) in HepG2 cells (AID 720675)
[9] = qHTS assay to test for compound auto fluorescence at 460 nm (blue) in HEK293 cells (AID 720678)
Outline: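 Measured: blue fluorescence (Ex 405/Em 460 nm) of compound-treated HEK293 cells, incubated overnight at 37C with 5% CO2 and scaled to triamterene equivalents.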

[10] = qHTS assay to test for compound auto fluorescence at 590 nm (red) in HEK293 cells (AID 720679)
Outline: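 Using HEK293 cells at 2,000 per well, the screen added 23 nL of each compound after cell attachment and incubated overnight (37C, 5% CO2). The plate reader then captured red-label fluorescence, Ex/Em 540/590nm.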
% is scaled to controls: 0 for no effect and ±100 for the full control effect.

COc1cc(C(=O)OC(COCCC(C)C)CN2CCOCC2)cc(OC)c1OC (stereo not given)
inactive: Potency [1] | Potency [2] | Potency [3] | Potency [4] | outcome [5] | Potency [6] | outcome [7] | outcome [8] | outcome [9] | outcome [10]

C[N+]1(C)CCCC(OC(=O)C(O)(c2ccccc2)c2ccccc2)C1 (stereo not given)
inactive: Potency [1] | Potency [2] | Potency [3] | Potency [4] | outcome [5] | Potency [6] | fluorescence, relative to Rose Bengal [7] 0.011% [at 18.6 µM] | fluorescence, % of fluorescein control [8] -0.152% [at 18.6 µM] | fluorescence, % of triamterene [9] 0.0818% [at 18.6 µM] | fluorescence, % of fluorescent control [10] 0.215% [at 18.6 µM]

CCN[C@@H]1C[C@H](N)[C@@H](OC2OC(CN)=CCC2N)[C@H](O)[C@H]1O[C@H]1OC[C@](C)(O)[C@H](NC)[C@H]1O (stereo not given in full)
inactive: Potency [1] | Potency [2] | Potency [3] | Potency [4] | outcome [5] | Potency [6] | outcome [7] | outcome [8] | outcome [9] | outcome [10]

CCCO[Si](OCCC)(OCCC)OCCC
inactive: Potency [1] | Potency [2] | Potency [3] | Potency [4] | outcome [5] | Potency [6] | outcome [7] | outcome [8] | outcome [9]

CC(C)(CCC(=O)O)C(=O)O
inactive: Potency [1] | Potency [2] | Potency [3] | Potency [4] | outcome [5] | Potency [6] | outcome [7] | outcome [8] | outcome [9] | outcome [10]

CC(C)C(=O)OC(=O)C(C)C
inactive: Potency [1] | Potency [2] | Potency [3] | Potency [4] | outcome [5] | Potency [6] | outcome [7] | outcome [8] | outcome [9]

CC1=NS(=O)(=O)c2cc(Cl)ccc2N1
inactive: Potency [1] | Potency [2] | Potency [3] | Potency [4] | outcome [5] | Potency [6] | outcome [7] | outcome [8] | outcome [9] | outcome [10]

CCN(C=O)CC
inactive: Potency [1] | Potency [2] | Potency [3] | Potency [4] | outcome [5] | Potency [6] | outcome [7] | outcome [8] | outcome [9]

CNCCO
inactive: Potency [1] | Potency [2] | Potency [3] | Potency [4] | outcome [5] | Potency [6] | outcome [7] | outcome [8] | outcome [9] | outcome [10]

CC(COc1ccccc1)NN (stereo not given)
inactive: Potency [1] | Potency [2] | Potency [3] | Potency [4] | outcome [5] | Potency [6] | outcome [7] | outcome [8] | outcome [9] | outcome [10]

C[N+]1(CC2COC(c3ccccc3)(c3ccccc3)O2)CCCCC1 (stereo not given)
inactive: Potency [1] | Potency [2] | Potency [3] | Potency [4] | outcome [5] | Potency [6] | outcome [7] | outcome [8] | outcome [9]

NCCCC[C@H](N[C@@H](CCc1ccccc1)C(=O)O)C(=O)N1CCC[C@H]1C(=O)O
inactive: Potency [1] | Potency [2] | Potency [3] | Potency [4] | outcome [5] | Potency [6] | fluorescence, relative to Rose Bengal [7] 0.575% [at 18.6 µM] | fluorescence, % of fluorescein control [8] -0.177% [at 18.6 µM] | fluorescence, % of triamterene [9] -0.377% [at 18.6 µM]

Nc1ccncc1N
inactive: Potency [1] | Potency [2] | Potency [3] | Potency [4] | outcome [5] | Potency [6] | outcome [7] | outcome [8] | outcome [9] | outcome [10]

C[C@H]1C[C@H]2[C@@H]3CCC4=CC(=O)C=C[C@]4(C)[C@H]3C(=O)C[C@]2(C)[C@@]1(O)C(=O)CO
inactive: Potency [1] | Potency [2] | Potency [3] | Potency [4] | outcome [5] | Potency [6] | outcome [7] | outcome [8] | outcome [9] | outcome [10]

O=C(c1ccccc1)C1(O)CCCCC1
inactive: Potency [1] | Potency [2] | Potency [3] | Potency [4] | outcome [5] | Potency [6] | outcome [7] | outcome [8] | outcome [9] | outcome [10]

O=C(CO)[C@@H](O)[C@H](O)[C@@H](O)CO
inactive: Potency [1] | Potency [2] | Potency [3] | Potency [4] | outcome [5] | Potency [6] | outcome [7] | outcome [8] | outcome [9] | outcome [10]

O=C(O)c1cc(C(=O)O)cc(C(=O)O)c1
inactive: Potency [1] | Potency [2] | Potency [3] | Potency [4] | outcome [5] | Potency [6] | outcome [7] | outcome [8] | outcome [9] | outcome [10]

CC(C(=O)O)c1cccc(Oc2ccccc2)c1 (stereo not given)
inactive: Potency [1] | Potency [2] | Potency [3] | Potency [4] | outcome [5] | Potency [6] | fluorescence, relative to Rose Bengal [7] -0.601% [at 18.6 µM] | fluorescence, % of fluorescein control [8] 0.0036% [at 18.6 µM] | fluorescence, % of triamterene [9] 0.0483% [at 18.6 µM] | fluorescence, % of fluorescent control [10] -0.0737% [at 18.6 µM]

CCCCCCCCCCCCCCCCCCO
inactive: Potency [1] | Potency [2] | Potency [3] | Potency [4] | outcome [5] | Potency [6] | outcome [7] | outcome [8] | outcome [9] | outcome [10]

COc1cc(C)nc(-n2nc(C)cc2OC)n1
inactive: Potency [1] | Potency [2] | Potency [3] | Potency [4] | outcome [5] | Potency [6] | fluorescence, relative to Rose Bengal [7] -0.559% [at 18.6 µM] | fluorescence, % of fluorescein control [8] 0.0331% [at 18.6 µM] | fluorescence, % of triamterene [9] 0.0208% [at 18.6 µM] | fluorescence, % of fluorescent control [10] -0.0061% [at 18.6 µM]

O=Cc1cccc(Br)c1
inactive: Potency [1] | Potency [2] | Potency [3] | Potency [4] | outcome [5] | Potency [6] | outcome [7] | outcome [8] | outcome [9] | outcome [10]

O=C1CCCCCCCCCCCCCCO1
inactive: Potency [1] | Potency [2] | Potency [3] | Potency [4] | outcome [5] | Potency [6] | outcome [7] | outcome [8] | outcome [9] | outcome [10]
